Screening data (PubChem)
KB-V1 MDR tox = kills drug-selected multidrug resistant KB-V1 cells; KB-V1 MDR cells viability, CellTiter-Glo, 72 h; Potency, µM (titrated, usually from 46.1 µM), most hits filed as cytotoxic; AID 1347076; hit rate 3.4% among 400,000; also: potency is read from the fitted curve at half-maximal effect; % is scaled to controls: 0 for no effect and ±100 for the full control effect; nearly all actives have a fitted effect of over 60% in size
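Compound-treated KB-V1 multidrug-resistant cells, 72 h, 37 degrees C; viability by CellTiter-Glo. Fitted qHTS curves give the values.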
MCF10A rerep = induces DNA re-replication in MCF 10a normal breast cells. AID 624296. Potency, µM (top dose mostly 46.1 µM), for inactives: top-dose activity, positive = re-replication, most hits filed as activators. MCF 10A DNA re-replication, Hoechst nuclear intensity, 48 h. hit rate 2.9% among 350,000; also: potency is read from the fitted curve at half-maximal effect; % of control where 0% means no effect; nearly all actives have a fitted effect of over 50% in size
SW480 rerep = DNA re-replication induction in SW480 cells; SW480 DNA re-replication, Hoechst DNA content imaging, 48 h; Potency, µM (doses to about 46.1 µM), without a hit: top-dose re-replication activation, most hits filed as activators; hit rate 1.8% among 340,000; AID 624297; also: potency is read from the fitted curve at half-maximal effect; % of control where 0% means no effect; nearly all actives have a fitted effect of over 55% in size
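DNA re-replication was detected as more nuclei of elevated Hoechst intensity after 48 hr exposure to compound (23 nL pinned per well of 250 cells).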
KB-3-1 tox = KB-3-1 parental cell cytotoxicity; Potency, µM (top dose mostly 46.1 µM), actives largely listed as cytotoxic; KB-3-1 viability, CellTiter-Glo ATP luminescence, 72 h; AID 1347075; hit rate 1.4% among 400,000; also: potency is read from the fitted curve at half-maximal effect; % is scaled to controls: 0 for no effect and ±100 for the full control effect; nearly all actives have a fitted effect of over 60% in size
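Screening of KB-3-1 cells (DMEM, 10% FBS, phenol-red free) ran from lowest to highest compound concentration; after 72 h at 37 °C viability was read luminescently and curves fitted.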
Giardia kill = Giardia lamblia killing | Giardia lamblia trophozoite viability | activity change, % at 7.66 µM, hits read low | hit rate 0.15% among 340,000 | AID 540267; in the data active = activity change below about -80%; inconclusive = between about -30% and that limit;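 also: parasites exposed to compound for two days anaerobically before the ATP read; % is scaled to controls: 0 for no effect and ±100 for the full control effect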
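Trophozoite viability was measured as ATP-dependent luminescence, read 15-30 min after reagent addition. Before that, parasites at 100 cells/well were exposed to compounds for 48 h, anaerobically, at 37 deg C.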
S-ASM inh = blocks human secretory acid sphingomyelinase; P17405; placental ASM, HMU-PC fluorogenic substrate, 60 min; Potency, µM (top dose mostly 57.5 µM), inactives show at the highest dose activity change, negative = inhibition, most hits filed as inhibitors; hit rate 0.006% among 340,000; AID 504937; also: potency is read from the fitted curve at half-maximal effect
Target sequence (P17405 47-631 limits assumed): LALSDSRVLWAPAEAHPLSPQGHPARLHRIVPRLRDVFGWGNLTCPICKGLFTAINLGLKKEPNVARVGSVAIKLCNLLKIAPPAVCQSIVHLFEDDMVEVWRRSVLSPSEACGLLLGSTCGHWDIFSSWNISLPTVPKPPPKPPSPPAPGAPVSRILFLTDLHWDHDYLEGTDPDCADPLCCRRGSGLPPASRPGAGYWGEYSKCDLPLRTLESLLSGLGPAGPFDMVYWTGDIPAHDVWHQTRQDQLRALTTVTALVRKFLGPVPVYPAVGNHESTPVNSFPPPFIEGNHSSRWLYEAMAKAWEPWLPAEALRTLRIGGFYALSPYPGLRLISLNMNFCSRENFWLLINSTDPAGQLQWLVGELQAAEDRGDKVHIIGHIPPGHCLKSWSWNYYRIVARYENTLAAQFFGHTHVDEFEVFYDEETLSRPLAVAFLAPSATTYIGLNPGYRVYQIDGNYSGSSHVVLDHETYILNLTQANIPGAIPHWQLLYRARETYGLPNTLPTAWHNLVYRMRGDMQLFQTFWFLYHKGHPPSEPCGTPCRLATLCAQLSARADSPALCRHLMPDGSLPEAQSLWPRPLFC
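Steps: dispense placental human ASM, pin compound, wait 10 min at room temperature, add HMU-PC0 substrate at 9 uM final, incubate 60 min at 37 °C, add stop solution raising pH to 10, read fluorescence.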
Starred values were filed as active, the others as inactive; i = inactive; ? = inconclusive; / = no result given; [ ] = dose if it differs, or a comment. The list is not random: actives were taken first. Their share in the collection is about 6.9%. Unless noted, calls follow the shape of the dose curve; as a rule, active = well fitted curve in the direction sought with a large enough effect; inconclusive = small, poorly fitted or top-dose-only effect, or another doubt; inactive = no such curve, though single readings can be large; an effect the other way counts as inactive or inconclusive.

SMILES	KB-V1 MDR tox	MCF10A rerep	SW480 rerep	KB-3-1 tox	Giardia kill	S-ASM inh
CCCCc1ccc(NC(=O)N2CCN(c3cc(C)nc4ccccc34)CC2)c(C)c1	?	17%	21µM*	?	-12	-9%
COc1ccc(C(CCNCc2ccc(OC(C)C)cc2)C(C)C)cc1 (centres undefined)	15µM*	-12%	19%	i	-9	-5%
CO/N=C/c1ccc(N2CCCC2)c([N+](=O)[O-])c1	?	-7%	-5%	i	-26	-6%
CN(CC(=O)Nc1ccc(Cl)c(C(F)(F)F)c1)C(=O)c1ccc(S(=O)(=O)N2CCOCC2)cc1	?	5.8µM*	?	8.2µM*	4	-18%
COc1ccc(CCNc2ncnc3sccc23)cc1OC	?	12%	-5%	?	8	5%
CN1CCc2cccc3c2[C@@H]1Cc1ccc(O)c(O)c1-3	?	?	3.7µM*	?	9	13%
C=CCSc1nc2ccccc2n1C(=O)/C=C/c1cc(OC)c(OC)c(OC)c1	?	3.3µM*	?	i	4	-9%
COc1ccc(CCNC(=O)c2c(O)nc3c(C)cccn3c2=O)cc1OC	6.5µM*	/	/	i	/	/
COc1ccc(S(=O)(=O)N2CCCCC2)cc1NC(=O)Cc1sc(C)nc1-c1ccc(F)cc1	?	7%	4%	i	-18	-1%
Cc1nnsc1NC(=O)OCc1ccc(Cl)cc1Cl	i	0%	-6%	i	5	-2%
COc1ccc(NC(=O)CN(C)C(=O)c2cc(-c3ccccc3)nc3ccccc23)cc1	?	?	-1%	i	-13	-3%
COc1ccc(Cn2c(SCc3cc(C)ccc3C)nc3cc(OC)c(OC)cc3c2=N)cc1	11µM*	3.7µM*	?	?	4	?
CCC(=O)N1CCc2cc(Br)cc(S(=O)(=O)N3CCC(C(=O)Nc4cccc(C)c4)CC3)c21	i	/	/	i	/	/
CCOC(=O)/C=c1\s/c(=C\c2ccc3c(c2)OCCO3)c(=O)n1CC(=O)NCC1CCCO1 (centres undefined)	i	?	-2%	i	-1	40%
O=C(C1CC1)N1CCC(Oc2cccc(C(=O)N3CCCCC3CCO)c2)CC1 (centres undefined)	i	0%	-3%	i	9	-1%
Cc1cc2ncn(/N=C/c3ccc([N+](=O)[O-])s3)c2cc1C	?	-5%	?	i	-98*	-3%
Cc1ccc2c(c1)c(C)cc[n+]2Cc1ccccc1	i	1%	1%	8.2µM*	4	-3%
Cc1ccc(Nc2c(-c3ccc(N(C)C)cc3)nc3ccccn23)cc1	i	/	/	i	/	/
O=C(Nc1ccc(Oc2ccc(S(=O)(=O)N3CCOCC3)cn2)cc1)c1ccco1	18µM*	4%	-7%	i	-18	-2%
Cc1ccccc1S(=O)(=O)NCC1CCCO1 (centres undefined)	i	-12%	26µM*	i	-11	4%
Cc1cc(N2CCN(c3ccc([N+](=O)[O-])c4cccnc34)CC2)c2ccccc2n1	?	?	9%	16µM*	?	-4%
CC(=O)OCC(CCn1cnc2cnc(N)nc21)COC(C)=O	/	-2%	-5%	/	/	/
O=C(NCCN1C(=O)S/C(=C\c2ccc(F)cc2)C1=O)C1CCN(S(=O)(=O)c2cccs2)CC1	i	3%	-2%	i	-10	2%
CC(C)Cn1c(N)c(C(=O)NCCN2CCOCC2)c2nc3ccccc3nc21	23µM*	-5%	0%	i	2	i
CC(=O)C1CCN(c2ncc(-c3ccc4c(c3)OCCCO4)s2)CC1	i	/	/	i	/	/
CC(=O)Nc1cccc(OCC(=O)Nc2ccccc2)c1	i	-1%	-14%	i	-3	2%
